Measurements as given in PubChem BioAssay (EPA / NIEHS).
Inconclusive results are not listed. Active and inactive are the calls of the source. The calls were made as follows, unless noted: active = hit-call score of the fitted dose curve at least 0.9, where 1 is the maximum; inactive = score below 0.9.

How the values were obtained:
[1] = CCTE_Shafer_MEA_dev_active_electrodes_number: CCTE's Neural Network Formation Assay for Number of Active Electrodes, Shafer Lab (AID 2284040; active = hit-call score of the fitted dose curve at least 0.9, where 1 is the maximum;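 also: potency for loss of active electrodes versus DMSO so lower counts are hits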)
Procedure, shortened: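 Primary rat cortical neurons on 16-electrode MEA wells, exposed from day 0 through day 12 with compound renewed at DIV 5 and 9 feeds. Active electrodes (mean firing ≥5 spikes/min) counted at DIV 5, 7, 9, 12; trapezoidal AUC across days, loss-of-signal versus DMSO.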

[2] = CCTE_Shafer_MEA_dev_bursting_electrodes_number: CCTE's Neural Network Formation Assay for Number of Bursting Electrodes, Shafer Lab (AID 2284043; active = hit-call score of the fitted dose curve at least 0.9, where 1 is the maximum;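 also: potency is for loss of bursting electrodes relative to DMSO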)
Procedure, shortened: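 Read-out is the per-well number of electrodes bursting at least once every 2 minutes, recorded on days 5, 7, 9 and 12 and collapsed by trapezoidal area under the curve. Cultures were primary rat cortical neurons on MEA plates, treated continuously from plating.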

[3] = CCTE_Shafer_MEA_dev_AB: CCTE's Alamar Blue Assay for Cytotoxicity in the Neural Network Formation Assay, Shafer Lab (AID 2284083; active = hit-call score of the fitted dose curve at least 0.9, where 1 is the maximum;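 also: resazurin reduction fluorescence as viability of cultured neurons; twelve days of exposure from plating with re-dosing on DIV 5 and 9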)
Procedure, shortened: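 Resazurin fluorescence, relative to DMSO, gauges viability after twelve days of exposure that began at plating of rat cortical neurons (1.5 x 10^5 cells/well, 48-well MEA); treatment renewed with full medium exchange on DIV 5 and 9.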

[4] = CCTE_Mundy_HCI_Cortical_Synap_Neur_Matur_NeuriteSpotCountPerNeuriteLength: CCTE's Synaptogenesis and Neurite Maturation Assay in rat cortical cells for Neurite Spot Count per Neurite Length, Mundy Lab (AID 2284210)
Procedure, shortened: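 Primary rat cortical neurons, compound exposure DIV 7–12, 288.33 h endpoint. Hoechst, anti-MAP2 and anti-synaptophysin labelling; neurite-associated puncta per neurite length scored by automated imaging relative to DMSO controls.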

[5] = CCTE_Mundy_HCI_Cortical_Synap_Neur_Matur_BPCount: CCTE's Synaptogenesis and Neurite Maturation Assay in rat cortical cells for Branch Point Count, Mundy Lab (AID 2284211)
Procedure, shortened: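 Rat primary cortical cultures, AraC added DIV 5; chemicals dosed DIV 7 through DIV 12. Fixed cells stained for MAP2, synaptophysin and Hoechst; neurite branch points counted by automated high-content imaging, fitted relative to DMSO.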

[6] = CCTE_Mundy_HCI_Cortical_NOG_NeuriteCount: CCTE's Neurite Outgrowth Assay in rat cortical cells for Neurite Count, Mundy Lab (AID 2284212);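 also: cells fixed about two days after chemical exposure began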
Procedure, shortened: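 Neurite number per cell from high-content imaging of betaIII-tubulin immunostaining, with Hoechst nuclear counterstain.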

[7] = CCTE_Mundy_HCI_Cortical_NOG_NeuriteLength: CCTE's Neurite Outgrowth Assay in rat cortical cells for Neurite Length, Mundy Lab (AID 2284213);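 also: neurites imaged about 48 to 50 h after chemical exposure began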
Procedure, shortened: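 Neurite length was read by high-content imaging of βIII-tubulin-labelled neurites in rat primary cortical cultures. Activity was fitted relative to DMSO.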

[8] = CCTE_Mundy_HCI_Cortical_Synap_Neur_Matur_NeuriteLength: CCTE's Synaptogenesis and Neurite Maturation Assay in rat cortical cells for Neurite Length, Mundy Lab (AID 2284214)
Procedure, shortened: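 Rat cortical neurons, AraC at DIV 5; compound + media change DIV 7, end DIV 12 (288.33 h). Fix, MAP2/synaptophysin/Hoechst immunostain, automated HCI of neurite length vs DMSO.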

[9] = CCTE_Mundy_HCI_Cortical_Synap_Neur_Matur_NeuriteSpotCountPerNeuron: CCTE's Synaptogenesis and Neurite Maturation Assay in rat cortical cells for Neurite Spot Count per Neuron Count, Mundy Lab (AID 2284215)
Procedure, shortened: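 Synapse density is scored as synaptophysin spots along neurites per neuron in fixed rat cortical neurons, measured at DIV 12 after chemical dosing at DIV 7. DMSO is the negative control and activity baseline.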

[10] = CCTE_Mundy_HCI_Cortical_Synap_Neur_Matur_SynapseCount: CCTE's Synaptogenesis and Neurite Maturation Assay in rat cortical cells for Synapse Count, Mundy Lab (AID 2284218)
Procedure, shortened: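 Primary rat cortical culture; AraC DIV 5 to arrest glia; compound + media change DIV 7; terminated DIV 12. PFA/Hoechst fix, anti-MAP2 + anti-synaptophysin immunostain; HCI synapse count/neuron; DMSO = baseline.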

[11] = CCTE_Mundy_HCI_hN2_NOG_NeuriteCount: CCTE's Neurite Outgrowth Assay in human hN2 cells for Neurite Count, Mundy Lab (AID 2284219; active = hit-call score of the fitted dose curve at least 0.9, where 1 is the maximum)
Procedure, shortened: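 In this morphology assay, hNP1-derived neurons received test chemical 2 h post-plating and were fixed two days later in warm paraformaldehyde/sucrose containing Hoechst 33342. Neurites, labelled by rabbit anti-βIII-tubulin (1:800) and Alexa Fluor-488 (1:500), were counted automatically.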

[12] = CCTE_Mundy_HCI_hN2_NOG_NeuriteLength: CCTE's Neurite Outgrowth Assay in human hN2 cells for Neurite Length, Mundy Lab (AID 2284220; active = hit-call score of the fitted dose curve at least 0.9, where 1 is the maximum)
Procedure, shortened: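 Plate hNP1-derived neurons, then add chemical 2 h later as a 1/10 dilution. Stain with anti-βIII-tubulin then Alexa Fluor-488 secondary, and image automatically to measure neurite length.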

[13] = CCTE_Mundy_HCI_hN2_NOG_NeuronCount: CCTE's Neurite Outgrowth Assay in human hN2 cells for Neuron Count, Mundy Lab (AID 2284221; active = hit-call score of the fitted dose curve at least 0.9, where 1 is the maximum)
Procedure, shortened: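 Read-out is the number of betaIII-tubulin-positive neurons imaged by automated high-content analysis, with DMSO as negative control.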

[14] = CCTE_Mundy_HCI_Cortical_Synap_Neur_Matur_NeuriteCount: CCTE's Synaptogenesis and Neurite Maturation Assay in rat cortical cells for Neurite Count, Mundy Lab (AID 2284222);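 also: exposure from day 7 to day 12 in vitro with readout at day 12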
Procedure, shortened: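 Rat cortical neurons, 96-well; AraC DIV 5; chemical + media change DIV 7; end DIV 12. Fix PFA/Hoechst, anti-MAP2 + anti-synaptophysin IF. HCI neurite count vs DMSO baseline.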

[15] = CCTE_Mundy_HCI_Cortical_Synap_Neur_Matur_CellBodySpotCount: CCTE's Synaptogenesis and Neurite Maturation Assay in rat cortical cells for Cell Body Spot Count, Mundy Lab (AID 2284223)
Procedure, shortened: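 Synapse number at neuronal cell bodies was quantified as synaptophysin puncta per neuron in rat cortical cultures exposed from DIV 7 to DIV 12. Values were normalised to DMSO.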

[16] = CCTE_Mundy_HCI_hNP1_Pro_ResponderAvgInten: CCTE's Proliferation Assay in human neuroprogenitor cells, Mundy Lab (AID 2284224; active = hit-call score of the fitted dose curve at least 0.9, where 1 is the maximum)
Procedure, shortened: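 Proliferation was scored as BrdU labelling intensity in human neural progenitors derived from WA09 embryonic cells, measured 26.25 hours after chemical dosing. Activity was fitted relative to DMSO.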

[17] = CCTE_Mundy_HCI_Cortical_NOG_NeuronCount: CCTE's Neurite Outgrowth Assay in rat cortical cells for Neuron Count, Mundy Lab (AID 2284236; active = hit-call score of the fitted dose curve at least 0.9, where 1 is the maximum;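 also: neurons counted by imaging betaIII-tubulin and Hoechst stained cortical cells; cells exposed to compound for about 48 hours before fixation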)
Procedure, shortened: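 Read-out: neuron number by high-content imaging of betaIII-tubulin (Alexa Fluor-488) and Hoechst-labelled rat primary cortical cells.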

[18] = CCTE_Mundy_HCI_Cortical_NOG_BPCount: CCTE's Neurite Outgrowth Assay in rat cortical cells for Branch Point Count, Mundy Lab (AID 2284237);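 also: branch points counted about two days after chemical exposure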
Procedure, shortened: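 Measured 50.33 h after dosing, this morphology endpoint uses rat primary cortical cultures labelled for betaIII-tubulin. Branch points are quantified by high-content imaging, with DMSO as negative control and baseline.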

[19] = CCTE_Mundy_HCI_hNP1_Casp3_7: CCTE's Caspase-Glo 3/7 Assay in human neuroprogenitor cells for Apoptosis, Mundy Lab (AID 2284240)
Procedure, shortened: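 Apoptosis is scored by activated caspase-3/7 luminescence in WA09-derived neural progenitor cells, measured 26.5 h after chemical dosing. Values represent gain of signal relative to DMSO vehicle.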

[20] = CCTE_Mundy_HCI_hNP1_CellTiter: CCTE's Cell Titer-Glo 2 Assay in human neuroprogenitor cells for Viability, Mundy Lab (AID 2284241; active = hit-call score of the fitted dose curve at least 0.9, where 1 is the maximum;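 also: a hit is a drop in ATP luminescence versus DMSO meaning reduced viability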)
Procedure, shortened: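 Human neural progenitor cells (hNP1, WA09-derived) were plated on poly-L-ornithine/laminin and grown 40 to 44 hours at 37 °C, 5% CO2 before chemical addition. Twenty-four hours later, ATP was measured by CellTiter-Glo luminescence; loss of signal versus DMSO indicates reduced viability.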

[21] = CCTE_Mundy_HCI_Cortical_Synap_Neur_Matur_NeuronCount: CCTE's Synaptogenesis and Neurite Maturation Assay in rat cortical cells for Neuron Count, Mundy Lab (AID 2284242; active = hit-call score of the fitted dose curve at least 0.9, where 1 is the maximum;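 also: hits reduce neuron count versus DMSO baseline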)
Procedure, shortened: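 Neuron number was scored by automated high-content imaging of Hoechst- and MAP2-labelled rat primary cortical cells. Glial growth was arrested with AraC at DIV 5, compounds were applied from DIV 7, and cultures ended at DIV 12.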

Question: Which AC50 [1] does the source give for `CCC[CH2][Sn]([CH2]CCC)([CH2]CCC)[O][Sn]([CH2]CCC)([CH2]CCC)[CH2]CCC` here?
Answer: 42.9 nM (active)

Question: What about the AC50 [2] of the same compound?
Answer: 37.8 nM (active)

Question: And the AC50 [3]?
Answer: 45.5 nM (active)

Question: What about the outcome [4] of the same compound?
Answer: inactive

Question: And the AC50 [5]?
Answer: 23 nM (active)

Question: And the AC50 [6]?
Answer: 27.8 nM (active)

Question: What about the AC50 [7] of the same compound?
Answer: 22.1 nM (active)

Question: What about the AC50 [8] of the same compound?
Answer: 14.5 nM (active)

Question: What about the AC50 [9] of the same compound?
Answer: 22.6 nM (active)

Question: What about the AC50 [10] of the same compound?
Answer: 22 nM (active)

Question: And the AC50 [11]?
Answer: 47.8 nM (active)

Question: What about the AC50 [12] of the same compound?
Answer: 43.6 nM (active)

Question: What about the AC50 [13] of the same compound?
Answer: 31.9 nM (active)

Question: What about the outcome [14] of the same compound?
Answer: inactive

Question: What about the AC50 [15] of the same compound?
Answer: 31.1 nM (active)

Question: What about the AC50 [16] of the same compound?
Answer: 125 nM (active)

Question: What about the AC50 [17] of the same compound?
Answer: 31.1 nM (active)

Question: And the AC50 [18]?
Answer: 27.7 nM (active)

Question: What about the AC50 [19] of the same compound?
Answer: 115 nM (active)

Question: And the AC50 [20]?
Answer: 57.2 nM (active)

Question: What about the AC50 [21] of the same compound?
Answer: 10.8 nM (active)
